NOD2-RIPK2 inh: NOD2-RIPK2 protein interaction inhibition; inhibition, % at 4.98 µM; CHO BLA complementation NOD2-RIPK2, CCF4 ratio; 0.38% of 360,000 active; O43353; in the data active means inhibition above about 21%;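 further: 0% = vehicle only and 100% = reference blocker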
TLR4-MyD88 BLA: inhibitors of human TLR4-MyD88 binding; O00206+Q99836; HeLa CL3-4 TLR4/MyD88 BLA complementation, FRET ratio; inhibition, % at 8.4 µM; 0.18% of 200,000 active; in the data active means inhibition above about 25%;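 further: 0% = vehicle and 100% = reference inhibitor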
Mcl1 Bid PPI: disrupts binding of human Mcl-1 to Bid peptide; Q07820; TR-FRET Mcl-1/Bid-Dy647 peptide binding, 1536-well; inhibition, % at 21.7 µM; 0.97% of 220,000 active; AID 1021;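 active means compounds that cut the binding signal by more than half at the single screening dose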;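 further: His-tagged Mcl-1 with europium anti-His antibody binding Bid BH3 peptide; 0% = Mcl-1 plus peptide wells and 100% = peptide-only wells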
Mcl1-Noxa inh: Mcl-1/Noxa interaction inhibition | AID 1022 | inhibition, % at 21.7 µM | 1.5% of 220,000 active | TR-FRET Mcl-1/Noxa peptide binding, 2 h;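 active means compounds that cut the protein-peptide binding signal by more than 50% relative to plate controls in a single-dose test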;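 further: His-tagged Mcl-1 with rhodamine Noxa BH3 peptide and terbium anti-His antibody; 0% = Mcl-1 plus Noxa peptide wells and 100% = peptide-only wells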
Mcl-1 Bim block: inhibitors of Bim-Mcl-1 interaction, human | Bead-based flow cytometry, Bim peptide-Mcl-1 binding | inhibition, % at 10 µM | 0.1% of 190,000 active | AID 1009; in the data active means inhibition above about 40%;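 further: 0% = no compound tracer wells and 100% = peptide blocker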
TLR9-MyD88 inh: TLR9-MyD88 interaction inhibition; Q9NR96+Q99836; CHO BLA complementation TLR9-MyD88, CCF4 FRET ratio; inhibition, % at 4.98 µM; 0.21% of 340,000 active; AID 504734;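 active means inhibition above the mean over all tested compounds plus 3 SD, cut at about 21% in these data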;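 further: 0% = DMSO only wells and 100% = clavulanate BLA inhibitor control wells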
NOD2 RIPK2 conf: confirmation of human NOD2-RIPK2 interaction inhibitors. shares compounds with NOD2-RIPK2 inh. CHO cells, NOD2-RIPK2 BLA complementation, CCF4 FRET. inhibition, % at 4.98 µM. 70% of 1,200 active;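 active means mean inhibition across replicates above a set limit taken from the earlier primary screen, cut at about 21% in these data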;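 further: 0% = DMSO-only wells and the high end = clavulanate BLA-blocked wells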
BLA counter: NOD2-RIPK2 counterscreen BLA reporter activity; shares compounds with NOD2-RIPK2 inh; inhibition, % at 4.98 µM; CHO BLA reporter, CCF4 FRET ratio; 57% of 1,200 active;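 active means mean inhibition above the low-control mean inhibition plus three low-control SD, cut at about 11% in these data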;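 further: 0% = DMSO only wells and 100% = clavulanate high control wells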
An asterisk follows results filed as active; / = not tested or not shown; ! = not active in a repeat. The list is not random: actives were taken first. Their share in the collection is about 1.8%.

SMILES	NOD2-RIPK2 inh	TLR4-MyD88 BLA	Mcl1 Bid PPI	Mcl1-Noxa inh	Mcl-1 Bim block	TLR9-MyD88 inh	NOD2 RIPK2 conf	BLA counter
Cc1cccc(NC(=O)c2cccc(S(=O)(=O)N(C)C3CCCCC3)c2)n1	21.0*	/	/	/	/	-4.8	0.8	-1.9
O=C(/C=C/c1cc(Br)ccc1O)c1ccco1	21.0*	/	-76.6	30.5	/	3.2	12.8	-5.6
OC[C@@H]1[C@@H](c2ccc(F)cc2)C(c2cccc(Cl)c2)=NN1c1ccccc1	29.4*	/	/	/	/	1.8	29.5*	53.7*
Cc1ccc(Nc2nc3ccccc3s2)c(C)c1	-1.6	12.9	-1.8	26.5	0.0	-4.9	/	/
O=C1/C(=C/c2ccncc2)SC(=S)N1Cc1ccccc1	1.3	/	3.7	5.1	/	-4.2	/	/
CC(=O)c1ccc(OC(=O)Oc2ccc(C(C)=O)cc2)cc1	-4.9	/	/	/	/	-8.2	/	/
O=Nc1c(O)n(Cc2ccc(Cl)cc2)c2ccccc12	22.5*	3.3	-0.6	-2.9	-1.0	20.1	22.1*	16.9*
CC(=O)Oc1c(-c2ccco2)oc2ccccc2c1=O	27.5*	7.6	-24.7	-6.7	-4.0	20.0	31.4*	30.2*
O=C(c1ccccc1)N1CCN(S(=O)(=O)c2ccccc2)CC1	30.6*	/	-48.0	9.9	/	-8.6	-7.2	-3.0
O=C1C(F)=CC(COC(c2ccccc2)(c2ccccc2)c2ccccc2)OC1n1cc(F)c(=O)[nH]c1=O (stereo not drawn)	29.7*	/	/	/	/	-3.4	58.4*	23.9*
CCCCCCCCCc1nc2sc3c(c2c(=O)n1NC(=O)c1ccc([N+](=O)[O-])cc1)CC(C)(C)OC3	32.2*	-18.7	-19.7	7.0	0.0	-4.2	-1.1	0.8
O=C(O)c1ccc(C=C(c2nc3ccccc3s2)c2nc3ccccc3s2)cc1	6.5	3.0	-4.2	9.0	0.0	0.5	/	/
O=C(CSc1ccc([N+](=O)[O-])cc1)Nc1cccc(S(=O)(=O)N2CCOCC2)c1	40.8*	/	/	/	/	10.9	-0.3	-1.4
COc1ccc(NC(=O)c2sc(=O)n(Cc3ccc4ccccc4c3)c2C)cc1OC	-0.3	/	/	/	/	/	/	/
COC(=O)c1cccc(-n2sc3ccccc3c2=O)c1	40.4*	/	/	/	/	12.5	36.4*	13.3*
O=c1oc2cc(O)ccc2cc1-c1nc2ccccc2o1	56.9*	/	/	/	/	/	54.2*	68.5*
Cc1ccc(NC(=O)C2=C(c3ccccc3)S(=O)(=O)CCS2(=O)=O)cc1	55.5*	13.5	2.6	17.5	0.0	8.8	77.7*	9.6
C/C=C(/C)C(=O)O[C@@H]1Cc2c(ccc3ccc(=O)oc23)OC1(C)C	-5.5	/	/	/	/	4.1	/	/
CCCCNc1c(-c2ccc(SC(C)CC)cc2)nc2ccccn12 (stereo not drawn)	21.7*!	/	/	/	/	9.5	20.4	16.2*
CCOc1ccc2nc(NC(=O)C34CC5CC(CC(NC(C)=O)(C5)C3)C4)sc2c1	-1.6	/	/	/	/	-3.6	/	/
CCC1CCCCN1C(=O)COC(=O)c1cc(=O)[nH]c2ccccc12 (stereo not drawn)	0.2	/	/	/	/	-2.2	/	/
CN(C)S(=O)(=O)c1cccc(CSCc2cccc(S(=O)(=O)N(C)C)c2)c1	-0.1	/	/	/	/	-14.4	/	/
O=C(NC(c1ccc(-c2ccccc2)cc1)c1cnccn1)C1CCN(Cc2ccc3c(c2)OCO3)CC1 (stereo not drawn)	-2.7	/	/	/	/	/	/	/
CC(=O)OCC1OC(n2cc(F)c(=O)[nH]c2=O)C(OC(C)=O)C1OC(C)=O (stereo not drawn)	-3.0	/	/	/	/	-4.8	/	/
CN(/N=C/c1ccc(-c2ccc([N+](=O)[O-])cc2)o1)c1ccccc1	8.2	/	/	/	/	16.2	/	/
SMILES	NOD2-RIPK2 inh	TLR4-MyD88 BLA	Mcl1 Bid PPI	Mcl1-Noxa inh	Mcl-1 Bim block	TLR9-MyD88 inh	NOD2 RIPK2 conf	BLA counter
CCCCn1c(=O)[nH]c(=O)c2c1nc(CN1C(=O)c3ccccc3S1(=O)=O)n2CCC	-9.5	0.8	-12.2	12.1	0.0	-6.9	/	/
CCc1nc2ccc(C(=O)N3CCN(C)CC3)cn2c1N(CCC(C)C)CCN(C)C	-5.4	/	/	/	/	/	/	/
CCCCC[C@@H](C)N1C[C@@H](COCc2ccccc2)Oc2cc(N3CC[C@@H](N(C)C)C3)ccc2S1(=O)=O	-4.4	/	/	/	/	/	/	/
CC(=O)Nc1ccc(NC(=O)CSc2nnc(-c3ccco3)o2)cc1	-1.4	-11.2	-16.1	8.2	-1.0	-3.9	/	/
COc1ccc(NC2=CC(=O)CC(C)(C)C2)cc1OC	22.7*	11.3	-44.6	16.8	-1.0	-4.9	-11.2	-2.9
O=C(c1cccc(F)c1)N1CCN(S(=O)(=O)c2ccccc2)CC1	-7.3	-6.7	-37.5	0.2	-3.0	5.0	/	/
Cc1ccc(S(=O)(=O)CCC(=O)c2cccc([N+](=O)[O-])c2)cc1	22.4*	/	/	/	/	-10.9	38.5*	1.4
CCCCn1nnnc1C(c1cc2ccccc2o1)N1CCN(c2c(C)cccc2C)CC1 (stereo not drawn)	-3.2	/	/	/	/	/	/	/
COc1ccc(NC(=O)C(c2cc3ccccc3o2)n2c(=O)c(-c3cc4ccccc4[nH]3)nc3ccccc32)cc1 (stereo not drawn)	51.4*	/	/	/	/	/	46.1*	67.5*
CN1CCN(c2nnc(-c3ccc(F)cc3)c3ccccc23)CC1	-2.8	/	/	/	/	-2.7	/	/
Nc1nc(NCCCN2CCOCC2)nc(Nc2ccccc2F)c1[N+](=O)[O-]	9.5	/	3.1	10.6	/	3.8	/	/
CCOc1ccc(C(=O)Nc2nnc(S(=O)(=O)Nc3ccccc3C)s2)cc1	24.2*	/	/	/	/	3.4	0.3	-6.1
CCC(NC(=S)NC1CCCCC1)c1ccccc1 (stereo not drawn)	1.5	/	/	/	/	-0.6	/	/
Cc1ccccc1NC(=O)C1C2CC/C=C\CCC21 (stereo not drawn)	27.1*	-15.4	-5.6	14.8	-4.0	-4.8	-0.5	-2.4
O=C(Oc1ccc2ccc(=O)oc2c1)C1CCCCC1	-6.7	-17.2	-12.6	2.7	-3.0	-5.1	/	/
Cc1ccc(/C=C2\Oc3c(ccc(O)c3CN3CCN(C)CC3)C2=O)cc1	28.6*	12.0	-0.1	-12.9	0.0	11.7	20.6	24.9*
CCc1cccc(CC)c1N1C(=O)C2=C(SCCCS2)C1=O	39.7*	/	/	/	/	16.2	35.3*	38.0*
COc1ccccc1NS(=O)(=O)c1c(C)[nH]c(C)c1C(=O)N1CCCC1	35.6*	/	/	/	/	-8.8	-4.6	-7.3
Cc1cc2occ(CC(=O)N(CCC(C)C)c3c(N)n(Cc4ccccc4)c(=O)[nH]c3=O)c2cc1C	-5.1	/	/	/	/	5.6	/	/
COc1ccc2ccccc2c1-c1sc(Nc2ccccc2)n[n+]1-c1ccc(F)cc1	31.7*	/	/	/	/	8.2	19.6	2.8

Screens from PubChem BioAssay.
